Measured values published in the supplement of paper PMC6555819.

Assays:
Assay in all cases: PBM binding z-score (relative to random genomic background probes); higher = stronger binding; sequences stand for … in GC…GCGATTGACAGCGTAGAATGAAGG
[1] = system: FXR:RXRa (NR concentration 270 nM, RXRa partner concentration 90 nM)
Outline: (§1)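 Antibodies against each partner of ligand-free nuclear receptor dimers (one per run) detected binding on custom Agilent 4×180K protein-binding microarrays after 1 h incubation. The double-stranded probes had 34-nt variable regions carrying direct-repeat seeds, single-nucleotide variants, half-site ablations and random human genomic background sequences. Binding z-scores, from regression-normalized fluorescence, use the random background probes as reference.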

[2] = system: LXRa:RXRa (NR concentration 270 nM, RXRa partner concentration 90 nM)
Outline: as §1

[3] = system: LXRa homodimer (NR concentration 270 nM)
Outline: as §1

[4] = system: LXRb:RXRa (NR concentration 270 nM, RXRa partner concentration 90 nM)
Outline: as §1

[5] = system: LXRb homodimer (NR concentration 270 nM)
Outline: as §1

[6] = system: PPARa:RXRa (NR concentration 270 nM, RXRa partner concentration 90 nM)
Outline: as §1

[7] = system: PPARg:RXRa (NR concentration 180 nM, RXRa partner concentration 90 nM)
Outline: as §1

[8] = system: PPARg:RXRa 270nM:90nM, anti-RXR (NR concentration 270 nM, RXRa partner concentration 90 nM)
Outline: as §1

[9] = system: PPARg:RXRa 30nM:10nM, anti-RXR (NR concentration 30 nM, RXRa partner concentration 10 nM)
Outline: as §1

[10] = system: PPARg:RXRa 90nM:30nM, anti-RXR (NR concentration 90 nM, RXRa partner concentration 30 nM)
Outline: as §1

[11] = system: PPARg:RXRa DBDmut IVT, anti-RXR (DBD mutation: RXRa K156A/R161A, NR concentration 270 nM, RXRa partner concentration 90 nM)
Outline: as §1

[12] = system: PPARg:RXRa IVT, anti-PPARg (NR concentration 270 nM, RXRa partner concentration 90 nM)
Outline: as §1

[13] = system: PPARg DBDmut:RXRa IVT, anti-PPARg (DBD mutation: PPARg1 K132A/R137A, NR concentration 270 nM, RXRa partner concentration 90 nM)
Outline: as §1

[14] = system: PPARg DBDmut IVT, anti-PPARg (DBD mutation: PPARg1 K132A/R137A, NR concentration 270 nM)
Outline: as §1

[15] = system: PPARg homodimer (NR concentration 180 nM)
Outline: as §1

[16] = system: PXR:RXRa (NR concentration 270 nM, RXRa partner concentration 90 nM)
Outline: as §1

[17] = system: PXR homodimer (NR concentration 270 nM)
Outline: as §1

[18] = system: RARa:RXR (NR concentration 270 nM, RXRa partner concentration 90 nM)
Outline: as §1

[19] = system: RARa homodimer (NR concentration 270 nM)
Outline: as §1

[20] = system: RARb:RXRa (NR concentration 270 nM, RXRa partner concentration 90 nM)
Outline: as §1

| Sequence | PBM binding z-score [1] | PBM binding z-score [2] | PBM binding z-score [3] | PBM binding z-score [4] | PBM binding z-score [5] | PBM binding z-score [6] | PBM binding z-score [7] | PBM binding z-score [8] | PBM binding z-score [9] | PBM binding z-score [10] | PBM binding z-score [11] | PBM binding z-score [12] | PBM binding z-score [13] | PBM binding z-score [14] | PBM binding z-score [15] | PBM binding z-score [16] | PBM binding z-score [17] | PBM binding z-score [18] | PBM binding z-score [19] | PBM binding z-score [20] |
| --- | --- | --- | --- | --- | --- | --- | --- | --- | --- | --- | --- | --- | --- | --- | --- | --- | --- | --- | --- | --- |
| AGAATGAGGATAAGATCAGGGAAACAGAATACAT | 0.459 | -0.133 | -0.218 | -0.0492 | -0.342 | -0.0848 | 1.2 | -0.174 | 0.433 | 0.00747 | -0.0375 | -0.0536 | -0.123 | 0.538 | 0.327 | -0.171 | 0.272 | 0.067 | 0.354 | 0.0475 |
| GGAACGAGGGCGAAGTTGATAGCATCTGTCGACG | -0.55 | -0.447 | -0.49 | -0.637 | -0.922 | 1.42 | 2.91 | 4.71 | 1.93 | 4.02 | 1.27 | 1.23 | 0.2 | -0.848 | 0.0285 | -0.347 | -0.365 | -0.254 | -0.834 | 0.606 |
| CCGACTGGGGCAAAAGGTTACCATAAGCCAGCCC | 0.815 | 3.36 | -0.19 | 1.86 | -1.26 | 3.28 | 4.13 | 5.64 | 3.64 | 5.79 | 3.77 | 4.07 | -0.978 | -1.25 | 1.06 | 1.68 | -0.41 | 2.83 | 0.0331 | 2.8 |
| TCATATAGATAAACAGGTGAAAGTCCGTAAGTTA | 1.22 | 1.04 | 0.611 | 1.09 | 0.473 | 1.69 | 1.41 | 2.83 | 4.51 | 3.77 | 2.87 | 1.36 | 0.902 | 1.03 | 1.33 | 1.07 | 0.573 | 1.37 | 1.53 | 0.536 |
| CCAACTGGGGCAGAAAGGTTACCATACCATCCGG | 0.267 | 0.782 | 0.0649 | 1.12 | -0.79 | 2.53 | 2.29 | 2.56 | 0.915 | 2.11 | 3.25 | 3.34 | 0.0349 | -0.823 | 0.624 | 1.1 | 0.0955 | 1.98 | -0.139 | 2.03 |
| ATCTCTAGGTAAAGTTTAGTGAAAGATCGATAGA | 0.0185 | 0.132 | -0.104 | 0.124 | 0.703 | 0.485 | 0.873 | 1.36 | 0.722 | 1.25 | 2.35 | 1.77 | 1.78 | 1.51 | 0.509 | 0.187 | 0.339 | -0.0938 | 1.15 | 0.584 |
| TCTATTAGTTGAAGGGCATCCGACGAGTCCGTTT | 0.895 | 0.85 | 0.486 | 0.661 | 0.284 | 0.934 | 0.123 | 2.03 | 3.75 | 2.78 | 2.32 | 0.399 | 0.276 | 0.308 | 1.24 | 0.775 | 1.03 | 0.683 | 1.77 | 1.24 |
| TCTGCTAGGTCAGTTGGTCAGCAAACGAGCTGCC | 0.988 | 0.432 | -0.424 | 0.394 | 0.405 | 1.36 | 0.418 | 1.65 | 1.19 | 1.41 | 2.75 | 2.88 | 0.288 | 0.656 | 0.233 | 0.285 | -0.998 | 0.565 | -1.22 | 3.25 |
| CCTACTGGGCCACGAAAGGACATTGATTCAGTGA | 0.276 | 0.0312 | 0.0181 | -0.441 | -0.67 | 0.738 | 1.63 | 1.22 | -0.124 | 0.606 | 4.98 | 5.21 | 0.3 | -0.299 | 0.467 | -0.024 | -0.134 | 0.342 | 0.45 | 1.11 |
| GCTTACGGCTCAAAGGTTATAGCATGAATAGAAT | 0.876 | 1.45 | 0.0597 | 1.7 | -0.639 | 2.62 | 2.18 | 3.88 | 1.46 | 3.1 | -0.386 | 0.149 | -0.0168 | 0.142 | 0.0753 | 1.47 | -0.195 | 2.06 | 0.137 | 1.21 |
| GCCGCTAGGTCAGGTTGGTCAGCTAACGGGTACG | 1.23 | 0.593 | -0.167 | 0.545 | -0.194 | 1.41 | 0.278 | 0.955 | -0.607 | 0.0187 | 2.34 | 1.64 | -0.905 | -1.32 | 0.576 | 0.356 | -0.526 | 0.716 | -0.74 | 3.27 |
| AGAATGAGGATACCAAAGATCAGGGAAACGCTTG | 0.11 | -0.468 | -0.437 | -0.336 | -0.365 | -0.155 | 0.826 | 0.344 | 0.225 | 0.512 | 0.148 | 0.0598 | 0.131 | -0.145 | -1.29 | -0.349 | -0.0472 | -0.216 | -0.258 | -0.0511 |
| AGAACGACGGCAATGAGTTGATAGCACGGGTGGC | -0.823 | -0.86 | -0.973 | -1.01 | -0.907 | -0.728 | 0.71 | -0.672 | -0.309 | -0.536 | -0.438 | -0.402 | -0.484 | -0.862 | -0.865 | -0.631 | -0.242 | -0.819 | -0.419 | -0.448 |
| TCTATTAGTTGAATGGCAACCGACGAGTCCGTTT | 1.04 | 1.04 | 0.119 | 1.01 | 0.477 | 0.96 | -0.00847 | 2.18 | 3.81 | 2.92 | 2.47 | 0.106 | 0.422 | 0.888 | 1.27 | 0.794 | 0.892 | 0.79 | 1.08 | 0.622 |
| GCTAGTTCGTCAGTAAAAGGTCACACACCGGTCG | 3.31 | 4.47 | 4.75 | 4.05 | 0.683 | 4.56 | 1.96 | 3.56 | 1.55 | 3.22 | 0.269 | 1.84 | 0.221 | 0.516 | 5.83 | 5.56 | 1.64 | 6.4 | 3.07 | 4.08 |
